Ten compounds from PubChem BioAssay (NCATS) can be followed below.

Assay [1] concerns the target Lysosomal acid glucosylceramidase (Homo sapiens) (UniProt P04062). Briefly: Glucocerebrosidase-p2 (AID 348; in the data active means potency below about 10 µM; further: potency means the concentration at half of the fitted maximal effect). The conditions noted are these: purified GBA, blue fluorogenic substrate, 40 min. The essentials: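 Normal human glucocerebrosidase (0.2 nM) with blue fluorogenic substrate (80 uM final) in citrate/phosphate pH 5.9 with 10mM sodium taurocholate, 0.01% tween-20; 40 min RT, NaOH/glycine stop; fluorescence Ex 365/Em 440; AC50 from a titration from 0.6 nM upwards.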

Assay [2] in a line: NFAT Signaling Pathway (AID 444; active means well fitted curve in either direction with a large enough effect, not every such curve was filed as active;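 further: carbachol stimulus at about its EC50 of 1 µM final; on the % scale 0 is the no-effect control and ±100 the full control effect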). The conditions noted are these: Jurkat NFAT-bla M1, carbachol, beta-lactamase ratio, 5 h; at 7.69 µM (top of the series) unless noted. The essentials:
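Read-out: CCF4 FRET ratio (460 nm/530 nm) after 1 h RT dye loading, used for %activity and AC50 from titration series. Cells: Jurkat NFAT-β-lactamase/M1 line, treated with compound plus 1 uM carbachol for 5 h, 37 °C.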

The nature of assay [3]: Stat Signaling Pathway (AID 446; active means well fitted curve in either direction with a large enough effect, not every such curve was filed as active;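 further: ME-180 cervical cancer cells given 40 pM IL-6 alongside compound; SIE-controlled beta-lactamase reporter measured as 460/530 nm FRET emission ratio; on the % scale 0 is the no-effect control and ±100 the full control effect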). The essentials: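 Overnight-plated ME-180 cells bearing a STAT Inducible Element beta-lactamase reporter; 5 h co-exposure to compound and 40 pM IL-6; values normalized to 300 pM IL-6 and 125 nM JAK inhibitor controls.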
In assay [4] the target is Glucocorticoid receptor (Homo sapiens) (UniProt P04150). Nature of the assay: GR-GFP Redistribution (AID 450;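 active means compounds whose dose series gives a full or clear partial fitted curve of increased nuclear translocation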; further: potency means the concentration at half of the fitted maximal effect). The conditions noted are these: U2OS GR-GFP nuclear translocation, laser cytometry, 2 h.
For assay [5] the target is unchanged. Briefly: GR-EFC Redistribution (AID 451; calls by dose curve; further: potency means the concentration at half of the fitted maximal effect). The conditions noted are these: CHO-K1 GR-EFC translocation, beta-gal luminescence, 2 h. The essentials:
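Translocation of GR-ED fusion to nuclear EA restores b-gal, read by luminescence after 1 h room-temperature detection. Engineered CHO-K1 biosensor cells, 1,000/well, exposed 2 h at 37 C to titrations up to 46 uM final.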

The target of assay [6] is Mitogen-activated protein kinase 10 (Mus musculus) (UniProt Q61831). Briefly: JNK3 AlphaScreen Assay (AID 530; active means well fitted curve in either direction with a large enough effect, not every such curve was filed as active;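 further: kinase came from lysate of stimulated human HepG2 cells; signal reports phosphorylation of biotinylated GST-cJun 1-79 at Ser73 with 10 µM ATP; on the % scale 0 is the no-effect control and ±100 the full control effect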). The essentials: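 qHTS titrations with 15 min compound pre-incubation before adding ATP (10 uM final). Read-out: AlphaScreen of Ser73-phosphorylated biotin-GST-cJun using HepG2 lysate JNK3 activated by IL-1β and TNFα.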
On the technique in general: Bead proximity is the source of the signal in Alpha formats.

The target of assay [7] is Cytochrome P450 3A4 (Homo sapiens) (UniProt P08684). Nature of the assay: qHTS Assay for Activators of Cytochrome P450 3A4 (AID 885). Further: nearly all actives have a fitted effect of over 65% in size. The essentials: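 Using 20nM recombinant human CYP3A4 in potassium phosphate (200mM), substrate Luciferin-PPXE at 25uM, luminescent luciferin detection followed a 60-min RT NADPH reaction; data scaled to 57 uM ketoconazole.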
For orientation: Quantitative high-throughput screening tests each substance at several concentrations.

The target of assay [8] is Dual specificity protein kinase CLK4 (Homo sapiens) (UniProt Q9HAZ1). Briefly: qHTS Assay for Inhibitors of CDC-like Kinase 4 (Kinase-Glo Assay) (AID 1770). Further: nearly all actives have a fitted effect of over 65% in size. Further: potency means the concentration at half of the fitted maximal effect. The essentials: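 Inhibition was judged from remaining ATP, measured by Ultra-Glo luciferase bioluminescence after Clk4 (25 nM) had acted on RS peptide at 1 uM ATP for 4.5 hours, room temperature.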
Assay [9] shares this target. Nature of the assay: qHTS Assay for Inhibitors of CDC-like Kinase 4 (ADP-FP Assay) (AID 1795).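 Further: recombinant human CLK4 phosphorylating RS repeat peptide at 1 µM ATP; on the % scale 0 is the no-effect control and ±100 the full control effect; nearly all actives have a fitted effect of over 60% in size.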 The essentials:
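Inhibition of ADP formation by 6.25 nM Clk4 is measured using 1 uM ATP and 100 uM RS repeat peptide over one hour. Produced ADP displaces a fluorescent tracer from antibody, lowering polarization.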

The target of assay [10] is Ubiquitin carboxyl-terminal hydrolase 1 (Homo sapiens) (UniProt O94782). Briefly: Inhibitors of USP1/UAF1: Pilot qHTS (AID 504865).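 Further: rhodamine fluorescence freed from ubiquitin-rhodamine substrate followed over time; top concentration of the series differs between compounds; on the % scale 0 is the no-effect control and ±100 the full control effect; nearly all actives have a fitted effect of over 35% in size.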 The essentials:
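Kinetic fluorescence assay: 1nM USP1/UAF1, 15 min compound preincubation, then 150nM Ub-Rho; 480/540 nm.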

A short description of assay [11]: AP1 Signaling Pathway (AID 357; active means well fitted curve in either direction with a large enough effect, not every such curve was filed as active;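 further: ME-180 reporter cells stimulated with EGF at its EC50 level; on the % scale 0 is the no-effect control and ±100 the full control effect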). The conditions noted are these: ME-180 AP-1-bla reporter, EGF-induced, beta-lactamase ratio, 5 h; at 7.69 µM (top of the series) unless noted. The essentials:
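Cells are seeded overnight, exposed to compound titrations and an EC50 level of EGF for 5 hours at 37 °C, then loaded with CCF4 dye for 2.5 hours. Beta-lactamase activity under the AP-1 element is read as a blue/green ratio.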

Assay [12] deals with Cytochrome P450 1A2 (Homo sapiens) (UniProt P05177). Nature of the assay: p450-cyp1a2 (AID 410; calls by dose curve; further: potency means the concentration at half of the fitted maximal effect). The essentials:
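Luminescent demethylation readout: Luciferin-ME (100uM, equal to Km) turned over by 20nM CYP1A2 for 60 min at room temperature after NADPH regeneration addition, following 10 min compound preincubation. Normalization used 57 uM furafylline as full inhibition.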

The target in assay [13] is 3',5'-cyclic-AMP phosphodiesterase 4B (Homo sapiens) (UniProt Q07343). Nature of the assay: qHTS Assay for Inhibitors of PDE-IV (AID 607; active means well fitted activation curve with a large enough effect in the main read-out, with a control signal flat, not every such curve was filed as active; further: % of control where 0% means no effect). The essentials: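 Live HEK293 cells with a modified cyclic nucleotide-gated (CNG) channel report intracellular cAMP via membrane-potential dye fluorescence (ex 535/em 590 nm). Endogenous PDE-IV was targeted. Compounds were tested at up to 22.9 uM final; RO 20-1724 100 uM served as control.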

A short description of assay [14]: qHTS Assay for Identification of Small Molecule Agonists for Hypoxia Response Element Signaling Pathway (AID 914; active means well fitted activation curve with a large enough effect in the signal ratio, with a control signal flat, not every such curve was filed as active; the % refers to the signal ratio; further: potency means the concentration at half of the fitted maximal effect). The conditions noted are these: ME-180 (cervical carcinoma) HRE-bla reporter, beta-lactamase ratio, CoCl2, 17 h; activation: stronger effect = higher value. The essentials:
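HRE-bla ME-180 cells, overnight plating in Opti-MEM with 0.5% dialyzed FBS; cpd titration + EC50 CoCl2, 17 h, 37 degrees Celsius; CCF4 2.5 h RT; 460/530 nm ratio; AC50.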

Assay [15] addresses Dual specificity protein kinase CLK4 (Homo sapiens) (UniProt Q9HAZ1). Briefly: qHTS Assay for Inhibitors of CDC-like Kinase 4 (ADP-Glo Assay) (AID 1771). Further: nearly all actives have a fitted effect of over 70% in size. Further: potency means the concentration at half of the fitted maximal effect. The essentials:
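ADP production was read by ADP-Glo luminescence after residual ATP depletion, following 1 h room-temperature reaction of 25 nM Clk4, 1 uM ATP and 100 uM RS peptide with MgCl2, EGTA, DTT and Triton X-100.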

The target of assay [16] is Cytochrome P450 2C19 (Homo sapiens) (UniProt P33261). Nature of the assay: qHTS Assay for Inhibitors and Substrates of Cytochrome P450 2C19 (AID 899). Further: potency means the concentration at half of the fitted maximal effect; nearly all actives have a fitted effect of over 60% in size. The essentials:
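Reactions contain 5nM enzyme, 10uM Luciferin-H EGE (KM) and 50mM KPO4; compound preincubates 10 min at 37C, NADPH regeneration starts turnover for 60 min. Luminescence after detection reagent gives activity.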

In assay [17] the target is Cytochrome P450 3A4 (Homo sapiens) (UniProt P08684). Briefly: qHTS Assay for Inhibitors and Substrates of Cytochrome P450 3A4 (AID 884). Further: on the % scale 0 is the no-effect control and ±100 the full control effect; nearly all actives have a fitted effect of over 50% in size. The essentials:
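Luminescent readout of luciferin produced by CYP3A4 (20 nM) dealkylation of Luciferin-PPXE, 25 uM (its KM). NADPH-driven reaction ran 60 min at RT after 10 min compound preincubation; data scaled to 57 uM ketoconazole as 100% inhibition.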

Structures are written as SMILES. Values without a mark were called inactive. Results filed as inconclusive are left out. Calls of active or inactive are those of the source. Unless noted, the call rests on the fitted dose curve; in most records, active means well fitted curve in the direction sought with a large enough effect; inconclusive means small, poorly fitted or top-dose-only effect, or another doubt; inactive means no such curve, though single readings can be large; an effect the other way counts as inactive or inconclusive.

Cytochrome P450 3A4 (Homo sapiens), sequence (P08684 whole entry, looked up): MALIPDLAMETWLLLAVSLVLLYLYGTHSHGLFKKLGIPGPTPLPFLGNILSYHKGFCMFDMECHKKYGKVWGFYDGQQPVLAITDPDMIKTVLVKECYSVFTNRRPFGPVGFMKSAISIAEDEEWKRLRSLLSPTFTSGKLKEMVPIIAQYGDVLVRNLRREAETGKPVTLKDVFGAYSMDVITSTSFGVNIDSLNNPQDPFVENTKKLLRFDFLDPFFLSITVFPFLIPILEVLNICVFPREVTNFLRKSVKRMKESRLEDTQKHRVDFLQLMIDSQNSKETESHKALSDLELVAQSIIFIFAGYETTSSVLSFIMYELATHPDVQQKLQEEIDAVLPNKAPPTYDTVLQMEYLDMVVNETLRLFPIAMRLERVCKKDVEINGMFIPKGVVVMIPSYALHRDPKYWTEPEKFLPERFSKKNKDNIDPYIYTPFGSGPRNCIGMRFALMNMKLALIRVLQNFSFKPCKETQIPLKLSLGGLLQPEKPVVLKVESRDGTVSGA
3',5'-cyclic-AMP phosphodiesterase 4B (Homo sapiens), sequence (Q07343 whole entry, looked up): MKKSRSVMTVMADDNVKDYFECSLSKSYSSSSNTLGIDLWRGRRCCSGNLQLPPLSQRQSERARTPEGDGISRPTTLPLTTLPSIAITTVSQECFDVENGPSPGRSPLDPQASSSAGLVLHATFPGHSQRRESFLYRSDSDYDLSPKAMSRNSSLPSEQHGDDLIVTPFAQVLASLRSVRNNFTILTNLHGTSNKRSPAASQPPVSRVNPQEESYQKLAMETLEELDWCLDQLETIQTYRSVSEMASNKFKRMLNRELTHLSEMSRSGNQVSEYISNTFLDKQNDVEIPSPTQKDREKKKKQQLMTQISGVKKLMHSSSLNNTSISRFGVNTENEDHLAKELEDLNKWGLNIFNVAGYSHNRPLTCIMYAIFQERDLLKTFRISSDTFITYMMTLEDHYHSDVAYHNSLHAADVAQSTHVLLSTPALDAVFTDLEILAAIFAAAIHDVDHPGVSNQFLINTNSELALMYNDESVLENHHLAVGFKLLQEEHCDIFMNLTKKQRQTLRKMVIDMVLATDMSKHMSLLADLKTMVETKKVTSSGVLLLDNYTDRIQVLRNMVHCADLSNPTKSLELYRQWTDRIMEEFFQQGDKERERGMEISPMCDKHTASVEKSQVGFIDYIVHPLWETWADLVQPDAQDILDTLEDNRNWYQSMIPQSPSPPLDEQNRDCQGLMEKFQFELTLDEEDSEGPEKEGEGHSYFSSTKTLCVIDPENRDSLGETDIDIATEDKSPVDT
Dual specificity protein kinase CLK4 (Homo sapiens), sequence (Q9HAZ1 whole entry, looked up): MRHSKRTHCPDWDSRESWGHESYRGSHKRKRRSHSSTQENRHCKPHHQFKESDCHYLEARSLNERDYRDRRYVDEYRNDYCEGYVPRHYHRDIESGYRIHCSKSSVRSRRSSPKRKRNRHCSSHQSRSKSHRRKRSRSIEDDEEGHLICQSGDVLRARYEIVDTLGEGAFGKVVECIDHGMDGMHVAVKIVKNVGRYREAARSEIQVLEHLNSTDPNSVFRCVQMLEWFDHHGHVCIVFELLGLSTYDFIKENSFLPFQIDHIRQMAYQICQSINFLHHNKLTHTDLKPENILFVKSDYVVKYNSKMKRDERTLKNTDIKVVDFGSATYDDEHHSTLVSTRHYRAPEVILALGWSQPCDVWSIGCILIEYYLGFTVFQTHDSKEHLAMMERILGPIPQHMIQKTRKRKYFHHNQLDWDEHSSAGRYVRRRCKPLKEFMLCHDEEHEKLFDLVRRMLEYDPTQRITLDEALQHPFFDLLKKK
Glucocorticoid receptor (Homo sapiens), sequence (P04150 whole entry, looked up): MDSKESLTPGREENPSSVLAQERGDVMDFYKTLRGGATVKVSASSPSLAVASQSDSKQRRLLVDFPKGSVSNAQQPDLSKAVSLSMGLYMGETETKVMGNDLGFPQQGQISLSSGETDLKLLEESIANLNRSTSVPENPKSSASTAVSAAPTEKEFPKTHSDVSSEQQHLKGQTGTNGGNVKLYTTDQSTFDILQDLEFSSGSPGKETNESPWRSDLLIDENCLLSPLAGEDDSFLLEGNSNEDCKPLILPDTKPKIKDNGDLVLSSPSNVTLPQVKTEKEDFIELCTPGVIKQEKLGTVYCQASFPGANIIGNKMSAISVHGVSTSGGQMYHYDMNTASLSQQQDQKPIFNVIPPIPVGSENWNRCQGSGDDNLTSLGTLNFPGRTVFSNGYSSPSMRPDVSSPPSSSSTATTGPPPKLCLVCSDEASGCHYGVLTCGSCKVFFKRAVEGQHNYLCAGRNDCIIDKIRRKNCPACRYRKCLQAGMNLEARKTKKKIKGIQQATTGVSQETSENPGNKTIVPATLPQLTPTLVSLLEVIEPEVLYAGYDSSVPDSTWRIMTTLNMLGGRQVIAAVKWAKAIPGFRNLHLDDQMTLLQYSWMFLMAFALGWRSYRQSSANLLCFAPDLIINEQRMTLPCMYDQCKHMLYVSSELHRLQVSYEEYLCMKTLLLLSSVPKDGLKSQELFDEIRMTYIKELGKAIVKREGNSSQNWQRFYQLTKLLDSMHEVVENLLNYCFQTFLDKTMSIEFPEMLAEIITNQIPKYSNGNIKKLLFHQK
Lysosomal acid glucosylceramidase (Homo sapiens), sequence (P04062 whole entry, looked up): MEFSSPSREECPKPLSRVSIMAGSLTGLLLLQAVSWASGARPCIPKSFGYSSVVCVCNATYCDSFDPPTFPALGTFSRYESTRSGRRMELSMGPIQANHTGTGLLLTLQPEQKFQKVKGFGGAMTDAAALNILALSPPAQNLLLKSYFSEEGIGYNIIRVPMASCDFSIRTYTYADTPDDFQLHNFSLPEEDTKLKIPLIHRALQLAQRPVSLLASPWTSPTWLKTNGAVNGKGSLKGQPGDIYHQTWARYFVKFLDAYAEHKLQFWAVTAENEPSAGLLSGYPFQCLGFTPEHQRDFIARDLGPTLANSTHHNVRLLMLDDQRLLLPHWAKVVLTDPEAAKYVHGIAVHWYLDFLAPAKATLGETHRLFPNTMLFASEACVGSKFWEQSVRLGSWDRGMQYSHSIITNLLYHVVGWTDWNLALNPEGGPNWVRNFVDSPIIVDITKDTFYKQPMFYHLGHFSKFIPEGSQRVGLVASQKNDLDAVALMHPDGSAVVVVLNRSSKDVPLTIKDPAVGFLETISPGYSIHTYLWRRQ
Cytochrome P450 1A2 (Homo sapiens), sequence (P05177 whole entry, looked up): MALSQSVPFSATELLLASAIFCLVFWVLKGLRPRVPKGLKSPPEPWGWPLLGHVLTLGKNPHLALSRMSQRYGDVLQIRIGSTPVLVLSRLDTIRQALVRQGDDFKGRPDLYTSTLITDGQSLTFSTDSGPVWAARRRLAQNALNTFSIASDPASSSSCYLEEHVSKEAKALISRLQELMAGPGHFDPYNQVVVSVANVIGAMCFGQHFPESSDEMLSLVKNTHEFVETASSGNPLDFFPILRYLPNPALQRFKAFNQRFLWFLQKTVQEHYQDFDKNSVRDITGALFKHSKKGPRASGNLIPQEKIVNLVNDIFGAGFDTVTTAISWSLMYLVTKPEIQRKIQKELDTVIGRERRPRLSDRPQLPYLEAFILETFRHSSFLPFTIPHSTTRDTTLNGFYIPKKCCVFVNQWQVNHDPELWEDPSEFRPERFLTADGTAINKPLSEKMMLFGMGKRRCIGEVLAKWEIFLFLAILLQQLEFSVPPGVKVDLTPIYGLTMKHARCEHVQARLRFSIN
Ubiquitin carboxyl-terminal hydrolase 1 (Homo sapiens), sequence (O94782 whole entry, looked up): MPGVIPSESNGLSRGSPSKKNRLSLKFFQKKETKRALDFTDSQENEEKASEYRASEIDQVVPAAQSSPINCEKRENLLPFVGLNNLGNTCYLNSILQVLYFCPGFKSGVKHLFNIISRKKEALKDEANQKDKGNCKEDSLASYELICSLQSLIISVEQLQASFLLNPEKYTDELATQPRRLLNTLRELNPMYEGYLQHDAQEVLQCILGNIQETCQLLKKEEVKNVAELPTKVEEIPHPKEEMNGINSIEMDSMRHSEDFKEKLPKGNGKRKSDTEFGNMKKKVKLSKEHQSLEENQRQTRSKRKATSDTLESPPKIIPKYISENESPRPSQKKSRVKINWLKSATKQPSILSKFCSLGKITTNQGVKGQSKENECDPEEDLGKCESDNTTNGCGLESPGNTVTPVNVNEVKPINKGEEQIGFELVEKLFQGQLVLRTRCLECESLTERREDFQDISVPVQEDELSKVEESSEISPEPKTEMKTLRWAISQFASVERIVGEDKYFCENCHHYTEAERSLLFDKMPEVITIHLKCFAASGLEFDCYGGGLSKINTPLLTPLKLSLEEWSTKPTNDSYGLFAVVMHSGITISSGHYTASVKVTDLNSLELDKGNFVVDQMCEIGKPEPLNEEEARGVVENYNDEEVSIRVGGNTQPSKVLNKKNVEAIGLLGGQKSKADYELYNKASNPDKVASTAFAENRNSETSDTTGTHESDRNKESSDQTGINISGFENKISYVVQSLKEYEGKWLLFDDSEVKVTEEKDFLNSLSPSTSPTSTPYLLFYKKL
Cytochrome P450 2C19 (Homo sapiens), sequence (P33261 whole entry, looked up): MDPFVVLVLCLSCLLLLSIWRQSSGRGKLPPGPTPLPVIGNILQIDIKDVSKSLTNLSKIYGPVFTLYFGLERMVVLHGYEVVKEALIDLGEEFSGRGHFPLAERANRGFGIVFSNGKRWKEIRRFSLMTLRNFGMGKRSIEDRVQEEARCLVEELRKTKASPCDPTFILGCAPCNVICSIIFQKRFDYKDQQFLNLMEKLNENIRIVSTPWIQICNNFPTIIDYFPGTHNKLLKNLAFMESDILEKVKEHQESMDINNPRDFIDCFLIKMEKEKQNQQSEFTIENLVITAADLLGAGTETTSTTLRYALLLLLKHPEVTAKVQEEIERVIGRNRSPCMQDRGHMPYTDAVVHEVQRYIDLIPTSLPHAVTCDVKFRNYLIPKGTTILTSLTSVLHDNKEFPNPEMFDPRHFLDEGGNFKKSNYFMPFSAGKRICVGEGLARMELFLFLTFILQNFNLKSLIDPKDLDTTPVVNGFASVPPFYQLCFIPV

On to `COc1ccccc1CNc1ncnc2ccc(-c3ccc(C(=O)N(C)C)cc3)cc12`, for which the Potency in assay [1] was greater than 11.4 µM; in assay [4], greater than 46 µM; in assay [5], greater than 46 µM. In addition, in [2], the activity change, negative = inhibition is 14.5%. Moreover, the result in [3] and in assay [7] was inactive. The Potency result in [6], in [8], in assay [9] and in assay [10] was “inactive” in each case.

For the compound `COc1cccc(-c2cncnc2NCCN2CCOCC2)c1`, the Potency in assay [1] was greater than 11.4 µM; in assay [12] it was 15.8 µM (active); in assay [4], greater than 46 µM; in [5], greater than 46 µM; in [14] it was 2.51 µM (active). The activity change, negative = inhibition in assay [11] is 24.4%. For the same compound, the Potency entry in [6], in assay [13], in assay [8], in [15] and in [10] was “inactive” each time. The outcome in assay [7] was inactive.

In the case of `Cn1cc(-c2nc3cnc(N4CCNCC4)nc3n(C3CC3)c2=O)c2ccccc21`, the Potency in assay [1] is greater than 11.4 µM; in [12] it was 12.6 µM (active); in assay [4], greater than 9.22 µM; in [5], greater than 46 µM. In addition, the activity change, negative = inhibition in assay [2] was 28.9%. Besides, the Potency result in assay [13], in [8], in assay [9] and in [10] was “inactive” each time. For the same compound, the call in [7] was inactive.

With `Cc1nc2cnc(N3CCN(C)CC3)nc2n(CCc2ccccc2)c1=O`, the Potency was greater than 11.4 µM in assay [1]; 10 µM (active) in [12]; greater than 9.22 µM in assay [4]; greater than 46 µM in assay [5]; 5.01 µM (active) in [16]. The figures for the activity change, negative = inhibition in assay [11] and in [2] were 0.08% and -16.9%, respectively. In addition, in [3], the compound was called inactive. Also, the Potency result in assay [8], in assay [15] and in assay [10] was “inactive” in each case.

As for `COc1ccccc1CNc1ccnc(-c2cccc(NS(C)(=O)=O)c2)n1`, the Potency in assay [1] is greater than 11.4 µM; in [4], greater than 46 µM; in assay [5], greater than 46 µM; in [8], 28.2 µM (active); in [15], 25.1 µM (active). For the same compound, the figures for the activity change, negative = inhibition in [11] and in assay [2] were -17.8% and 2.18%, respectively. The compound was classed as inactive in assay [3]. The Potency entry in assay [6] and in [13] was “inactive” throughout.

For `O=c1c(CCc2ccccc2)nc2cnc(Nc3ccccc3)nc2n1C[C@H]1CCCO1`, the Potency in assay [1] is greater than 11.4 µM; in assay [4] it was greater than 9.22 µM. Further, the activity change, negative = inhibition in assay [11] is 16.4%. Also, the Potency result in assay [6], in assay [8], in assay [15] and in assay [10] was “inactive” each time.

Regarding `CN(C)c1ncc2nc(-c3ccccc3)c(=O)n(C)c2n1`, the Potency in assay [12] was 1 µM (active); in assay [4], greater than 9.22 µM; in assay [5], greater than 46 µM; in assay [14] it was 2.51 µM (active). Moreover, the Potency result in [8], in assay [15], in [9] and in [10] was “inactive” in each case.

For `CN(C)c1ccc(-c2cncnc2NCCN2CCOCC2)cc1`, the Potency in assay [1] is greater than 11.4 µM; in [12], 15.8 µM (active); in [4] it was greater than 46 µM; in [5], greater than 46 µM; in [16], 6.31 µM (active); in [14], 1.26 µM (active). Also, the Potency entry in assay [6], in assay [13], in assay [8], in assay [15] and in assay [10] was “inactive” throughout.

Regarding `Cc1cnc(CNc2ncnc3ccc(-c4ccccc4C)cc23)cn1`, the Potency in assay [1] was greater than 11.4 µM; in [12] it was 6.31 µM (active); in assay [4], greater than 46 µM; in assay [5] it was greater than 46 µM; in assay [8] it was 28.2 µM (active); in [15] it was 25.1 µM (active). Also, the values for the activity change, negative = inhibition in [11] and in assay [2] were -14.7% and -7.95%, respectively. Also, the call in assay [3] and in assay [7] was inactive. The Potency entry in assay [13] and in [10] was “inactive” throughout.

For the compound `COc1ccc(-c2nc3cnc(N4CCN(C)CC4)nc3n(CCc3ccccc3)c2=O)cc1`, the results for the Potency in assay [4], in assay [5] and in assay [14] were greater than 9.22 µM, greater than 46 µM and 3.16 µM (active), respectively. Moreover, the Potency entry in assay [6], in assay [13], in assay [17], in [8], in assay [15] and in assay [10] was “inactive” throughout.
